Compounds without any hit were thinned out: in the full panel of roughly 83,000, 20% have a hit.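 Interpretation: 100, growth as untreated; towards 0, rising growth inhibition; 0, no net growth; 0 to -100, cell death. Compounds scoring below 10 were considered active.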 The source made the active and inactive calls.
Columns and labels:
Assay in all cases: NCI-60 one-dose screen, 48 h (100 = growth as untreated, 0 = no growth, -100 = all killed)
Settings in all cases: 10 µM unless noted
NCI-H23 lung = system: NCI-H23 lung
NCI-H226 lung = system: NCI-H226 lung
NCI-H322M lung = system: NCI-H322M lung
HOP-62 NSCLC = system: HOP-62 NSCLC
NCI-H460 lung = system: NCI-H460 lung
HOP-92 NSCLC = system: HOP-92 NSCLC
NCI-H522 lung = system: NCI-H522 lung
A549/ATCC NSCLC = system: A549/ATCC NSCLC
786-0 renal = system: 786-0 renal
COLO 205 colon = system: COLO 205 colon

Measured: growth

COc1c(B(O)O)cccc1-c1nc2c(F)cc3n[nH]c(C)c3c2c2c1CCCC2
inactive: NCI-H23 lung 17.5% | NCI-H322M lung 27.6% | HOP-62 NSCLC 22% | NCI-H460 lung 11.7% | HOP-92 NSCLC 24.7% | 786-0 renal 19.8%
active: NCI-H226 lung -0.685% | NCI-H522 lung 9.41% | A549/ATCC NSCLC 9.82%

COc1cc2nccc(Oc3ccc(NC(=O)C4(C(=O)Nc5ccc(F)cc5)CC4)cc3)c2cc1OC(=O)c1ccc(N)cc1
active: HOP-92 NSCLC -13.3% | 786-0 renal -17.4%
inactive: NCI-H23 lung 37.8% | NCI-H226 lung 55.7% | NCI-H322M lung 43% | HOP-62 NSCLC 11.7% | NCI-H460 lung 24.7% | NCI-H522 lung 21.4% | A549/ATCC NSCLC 33.6%

CC1CN(CCCOC(=O)Nc2ccc(Cl)cc2)CCN1C(C)(C)C (stereo not given)
inactive: NCI-H23 lung 101% | NCI-H226 lung 96.4% | NCI-H322M lung 96.5% | HOP-62 NSCLC 112% | NCI-H460 lung 106% | HOP-92 NSCLC 133% | NCI-H522 lung 97.5% | A549/ATCC NSCLC 103% | 786-0 renal 99.3%

COc1cccc(NC(=O)c2c(-c3ccccc3)c(-c3ccccc3)n[nH]c2=O)c1
inactive: NCI-H23 lung 101% | NCI-H226 lung 100% | NCI-H322M lung 111% | HOP-62 NSCLC 102% | NCI-H460 lung 98% | HOP-92 NSCLC 112% | NCI-H522 lung 89.2% | A549/ATCC NSCLC 100% | 786-0 renal 97.6%

CC(C)c1[nH]ncc1-c1nc2ccc3[nH]ncc3c2c2c1CCCC2
inactive: NCI-H23 lung 32.7% | NCI-H226 lung 35.5% | NCI-H322M lung 39.7% | HOP-62 NSCLC 30.5% | NCI-H460 lung 16.1% | HOP-92 NSCLC 58.5% | NCI-H522 lung 41% | A549/ATCC NSCLC 13.9% | 786-0 renal 23.2%

COc1cc(NCCCCC(C)N)c2nccc(C)c2c1 (stereo not given)
inactive: NCI-H23 lung 89.3% | NCI-H226 lung 93.2% | NCI-H322M lung 79.8% | HOP-62 NSCLC 78.3% | NCI-H460 lung 95.3% | HOP-92 NSCLC 46.5% | NCI-H522 lung 90.7% | A549/ATCC NSCLC 101% | 786-0 renal 83.7%

O=NN(CC(=O)NNc1ccccc1)CC(=O)NNc1ccccc1
inactive: NCI-H23 lung 103% | NCI-H226 lung 85.9% | NCI-H322M lung 85% | HOP-62 NSCLC 87.8% | NCI-H460 lung 66.2% | HOP-92 NSCLC 88.5% | NCI-H522 lung 52% | A549/ATCC NSCLC 65.9% | 786-0 renal 90.9%

COc1cc(OC)cc(-c2n/c(=C\c3c(O)[nH]c4ccc(Cl)cc34)cc3c2=Nc2ccccc2-3)c1
inactive: NCI-H23 lung 34% | NCI-H226 lung 84.3% | NCI-H322M lung 93.2% | HOP-62 NSCLC 72.5% | NCI-H460 lung 43.3% | HOP-92 NSCLC 92.6% | NCI-H522 lung 60.7% | A549/ATCC NSCLC 58.5% | 786-0 renal 39.3%

CN1CCN(Cc2ccc(NC(=O)c3cncc(C#Cc4ncc5cnccn45)c3)cc2C(F)(F)F)CC1
inactive: NCI-H23 lung 34.3% | NCI-H322M lung 60.4% | HOP-62 NSCLC 33.7% | NCI-H460 lung 52.6% | HOP-92 NSCLC 11.2% | NCI-H522 lung 58.3% | A549/ATCC NSCLC 74.2% | 786-0 renal 71.5%
active: NCI-H226 lung -7.4%

C/C(=N\OC(=O)Nc1ccccc1)c1ccccc1
inactive: NCI-H23 lung 105% | NCI-H226 lung 95.2% | NCI-H322M lung 99.1% | HOP-62 NSCLC 118% | NCI-H460 lung 103% | HOP-92 NSCLC 126% | NCI-H522 lung 98.6% | A549/ATCC NSCLC 88.3% | 786-0 renal 99.3%

Cc1nc2ccc(Nc3nc(NCCN4CCOCC4)nc(Nc4ccc(F)cc4)n3)cc2n1Cc1ccccc1
active: 786-0 renal 4.17% | COLO 205 colon 1.19%
inactive: NCI-H23 lung 67% | NCI-H226 lung 72.1% | NCI-H322M lung 64.1% | HOP-62 NSCLC 47.8% | NCI-H460 lung 29.4% | HOP-92 NSCLC 30.3% | NCI-H522 lung 58.7% | A549/ATCC NSCLC 46.3%

O=C(Nc1ccc(Oc2ccc(Nc3nc4ccccc4s3)cc2)cc1)Nc1ccc(Cl)c(C(F)(F)F)c1
active: NCI-H23 lung -20.2% | NCI-H226 lung 4.93% | NCI-H460 lung 1.39% | HOP-92 NSCLC -25% | NCI-H522 lung -36.8% | A549/ATCC NSCLC 9.75% | 786-0 renal 1.24% | COLO 205 colon -84%
inactive: NCI-H322M lung 25.7% | HOP-62 NSCLC 17%

CCCC(CCC)NCC(O)c1cc(-c2ccc(C(F)(F)F)cc2)nc(C(F)(F)F)c1 (stereo not given)
active: NCI-H23 lung -59.4% | NCI-H226 lung -69.5% | NCI-H322M lung 0.686% | HOP-62 NSCLC -64.8% | NCI-H460 lung -60.1% | HOP-92 NSCLC -71.5% | NCI-H522 lung -77.5% | A549/ATCC NSCLC -59.6% | 786-0 renal -61.5% | COLO 205 colon -83.5%

Clc1ccc2c(c1)-c1ccccc1C1=NCCN12
inactive: NCI-H23 lung 33.4% | NCI-H226 lung 24.7% | NCI-H322M lung 25.3% | HOP-62 NSCLC 45.9% | HOP-92 NSCLC 58.6% | NCI-H522 lung 23.2% | A549/ATCC NSCLC 13% | 786-0 renal 44.8%
active: NCI-H460 lung 8.92% | COLO 205 colon 7.28%

O=C1c2ccccc2C(=O)c2c1oc1ccc3ccccc3c21
inactive: NCI-H23 lung 33.7% | NCI-H226 lung 85.5% | NCI-H322M lung 83.1% | HOP-62 NSCLC 108% | NCI-H460 lung 44.9% | HOP-92 NSCLC 102% | NCI-H522 lung 97.5% | A549/ATCC NSCLC 60.8% | 786-0 renal 101% | COLO 205 colon 107%

CC(=O)[C@H]1CC[C@H]2[C@@H]3CC[C@H]4CC=CC[C@]4(C)[C@H]3CC[C@]12C
inactive: NCI-H23 lung 96.8% | NCI-H226 lung 92.9% | NCI-H322M lung 95.2% | HOP-62 NSCLC 109% | NCI-H460 lung 104% | HOP-92 NSCLC 101% | NCI-H522 lung 40% | A549/ATCC NSCLC 84% | 786-0 renal 91.7% | COLO 205 colon 106%

CC1=NC(c2ccc(Cl)cc2)C2=C(N1)/C(=C/c1ccc(Cl)cc1)CCC2 (stereo not given)
inactive: NCI-H23 lung 81.8% | NCI-H226 lung 113% | NCI-H322M lung 94.5% | HOP-62 NSCLC 106% | NCI-H460 lung 99.4% | HOP-92 NSCLC 86.4% | NCI-H522 lung 98.6% | A549/ATCC NSCLC 89% | 786-0 renal 92.7% | COLO 205 colon 99%

COc1cc(-c2n/c(=C\c3c(O)[nH]c4cc(Cl)ccc34)cc3c2=Nc2ccccc2-3)cc(OC)c1OC
inactive: NCI-H23 lung 45.2% | NCI-H226 lung 89.9% | NCI-H322M lung 62.3% | HOP-62 NSCLC 23.3% | NCI-H460 lung 59.7% | HOP-92 NSCLC 27.2% | NCI-H522 lung 54.6% | A549/ATCC NSCLC 59.5% | 786-0 renal 34.5% | COLO 205 colon 58.6%

O=c1c2sc3ncc(Cl)cc3c2nnn1-c1cccc(Cl)c1
inactive: NCI-H23 lung 83.8% | NCI-H226 lung 33.4% | NCI-H322M lung 56.8% | HOP-62 NSCLC 47.7% | NCI-H460 lung 22% | HOP-92 NSCLC 63.8% | NCI-H522 lung 82% | A549/ATCC NSCLC 42.5% | 786-0 renal 72.5% | COLO 205 colon 89.4%

O=C(CCCCCCc1nc2ccc(Br)cc2[nH]1)NO
inactive: NCI-H226 lung 19.3% | HOP-62 NSCLC 12.5%
active: NCI-H23 lung -25.6% | NCI-H322M lung 4.52% | NCI-H460 lung -25.6% | HOP-92 NSCLC -21.7% | NCI-H522 lung -16% | A549/ATCC NSCLC 7.55% | 786-0 renal -4.46% | COLO 205 colon -98.5%

CN1CCN(Cc2ccc(NC(=O)c3cnc(F)c(C#Cc4cnc(N)c5ncccc45)c3)cc2C(F)(F)F)CC1
active: NCI-H226 lung -14.2% | HOP-92 NSCLC -8.06% | COLO 205 colon -7.96%
inactive: NCI-H23 lung 28.3% | NCI-H322M lung 33.7% | HOP-62 NSCLC 16.6% | NCI-H460 lung 13.1% | NCI-H522 lung 30% | A549/ATCC NSCLC 23.3% | 786-0 renal 29.5%

COc1ccc(-c2n[nH]nc2-c2cc(OC)c3c(c2)OCO3)cc1
inactive: NCI-H23 lung 10.4% | NCI-H226 lung 69.1% | NCI-H322M lung 13.9% | HOP-62 NSCLC 18.5% | HOP-92 NSCLC 29% | A549/ATCC NSCLC 13.9% | 786-0 renal 20.5%
active: NCI-H460 lung 7.77% | NCI-H522 lung -51.6% | COLO 205 colon -93.1%

O=C(NC1CC1)c1ccc(-c2nc3ccc4[nH]ncc4c3c3c2CCCC3)cc1
inactive: NCI-H23 lung 53.3% | NCI-H226 lung 44.7% | NCI-H322M lung 41.7% | HOP-62 NSCLC 28.9% | NCI-H460 lung 41.7% | HOP-92 NSCLC 71.2% | NCI-H522 lung 18.9% | A549/ATCC NSCLC 26.3% | 786-0 renal 42.1% | COLO 205 colon 23.6%

COc1cc(/C=C/C(=O)c2ccc(NC(=O)CSc3nnc(-c4ccc(Cl)cc4)n3-c3ccccc3)cc2)cc(OC)c1OC
inactive: NCI-H23 lung 55.9% | NCI-H226 lung 82% | NCI-H322M lung 96.5% | HOP-62 NSCLC 96.5% | NCI-H460 lung 80% | HOP-92 NSCLC 97.9% | NCI-H522 lung 63.8% | A549/ATCC NSCLC 69.8% | 786-0 renal 79% | COLO 205 colon 79.8%

Cc1nc([C@H]2CC[C@H]3[C@@H]4CCC5=CC(=O)CC[C@]5(C)[C@H]4CC[C@]23C)cs1
inactive: NCI-H23 lung 49.9% | NCI-H226 lung 76.9% | NCI-H322M lung 116% | HOP-62 NSCLC 104% | NCI-H460 lung 41.5% | HOP-92 NSCLC 85% | NCI-H522 lung 22% | A549/ATCC NSCLC 63.3% | 786-0 renal 62.7% | COLO 205 colon 97.5%

Oc1[nH]c2ccccc2c1/C=c1/ccc2c(c1)N=C(c1ccc(C(F)(F)F)cc1)N=2
active: 786-0 renal 6.1%
inactive: NCI-H23 lung 67% | NCI-H226 lung 89.6% | NCI-H322M lung 76.8% | HOP-62 NSCLC 71.6% | NCI-H460 lung 41.1% | HOP-92 NSCLC 57.4% | NCI-H522 lung 40.7% | A549/ATCC NSCLC 50% | COLO 205 colon 78.8%

CC1(C)C(N(O)C(=O)Nc2ccc(Cl)cc2)N(c2ccc(Cl)cc2)C(=O)N1CC(=O)N/N=C/C=C/c1ccc([N+](=O)[O-])o1 (stereo not given)
active: NCI-H23 lung 3.01% | NCI-H460 lung -13.1% | HOP-92 NSCLC -30.9% | NCI-H522 lung -88.5% | A549/ATCC NSCLC 6.98% | 786-0 renal -48.9% | COLO 205 colon -81.3%
inactive: NCI-H226 lung 25.8% | NCI-H322M lung 49% | HOP-62 NSCLC 36.8%
